# Assay results taken from PubChem BioAssay (EPA / NIEHS).
# Records with an inconclusive call do not appear. Calls of active or inactive are those of the source. How the source made its calls: active means hit-call score of the fitted dose curve at least 0.9, where 1 is the maximum; inconclusive means response in the unintended direction; inactive means score below 0.9.
# Experiments:
# [1] = biological target: rat Glutamate Metabotropic Receptor 5 (MGluR5), Grm5 (gene 24418) (UniProt P31424); assay: NVS_GPCR_rmMGluR5: NovaScreen (NVS) G Protein-Coupled Receptor Assay for rat Glutamate Metabotropic Receptor 5 (MGluR5) (AID 2283307)
# Method in brief: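 Compounds first screened in duplicate at 25 uM, then in concentration series up to 50 uM if over threshold. Radioligand displacement on rat whole-brain membranes, filtration and scintillation counting after 1.5 h; binding loss relative to DMSO.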
# [2] = biological target: rat Neurokinin-3 Receptor (NK3), Tacr3 (gene 24808) (UniProt P16177); assay: NVS_GPCR_rNK3: NovaScreen (NVS) G Protein-Coupled Receptor Assay for rat Neurokinin-3 Receptor (NK3) (AID 2283310)
# Method in brief: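 Filter-based radioligand displacement on rat cortex membrane preparations, read by scintillation 2 h post-dose. Chemicals first tested in duplicate at 25 uM; actives followed up in concentration series with a 50 uM maximum.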
# [3] = biological target: rat Opioid Receptor, Non-selective Sodium (Na+) Binding, Oprm1 (gene 25601) (UniProt P33535); assay: NVS_GPCR_rOpiate_NonSelectiveNa: NovaScreen (NVS) G Protein-Coupled Receptor Assay for rat Opioid Receptor, Non-selective Sodium (Na+) Binding (AID 2283311)
# Method in brief: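 Filtration radioligand binding on rat forebrain membrane preparations, read 1.5 h after dosing. Single-concentration 25 µM primary screen in duplicate, followed by singleton concentration series to 50 µM max for actives; DMSO baseline.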
# [4] = biological target: rat Glutamate, AMPA Site (AMPA), Gria1 (gene 50592) (UniProt P19490); assay: NVS_LGIC_rAMPA: NovaScreen (NVS) Ligand-Gated Ion Channel Assay for rat Glutamate, AMPA Site (AMPA) (AID 2283324)
# Method in brief: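 Screening at 25 uM in duplicate preceded concentration series reaching 50 uM for qualifying compounds. Radioligand displacement on rat forebrain membranes, 1 h, filter-based scintillation readout; reduced binding relative to DMSO.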
# [5] = biological target: rat Neurotensin Receptor (NTS), Ntsr1 (gene 366274) (UniProt P20789); assay: NVS_GPCR_rNTS: NovaScreen (NVS) G Protein-Coupled Receptor Assay for rat Neurotensin Receptor (NTS) (AID 2283308)
# Method in brief: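 Single-point duplicates at 25 uM, then concentration series to 50 uM max for hits, measured radioligand displacement on rat forebrain membrane preparations. Bound label counted by filtration scintillation at 1 h; signal loss relative to DMSO fitted.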
# [6] = test system: NCBI gene 24521; assay: NVS_IC_rKATPCh: NovaScreen (NVS) Ion Channel Assay for rat Potassium Channel, ATP-Sensitive (KATPCh) (AID 2283319)
# Method in brief: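 Primary duplicate screen at 25 uM, then singleton concentration series to 50 uM maximum, in a rat cortex membrane radioligand displacement assay. Binding measured by filtration and scintillation 2 h post-dose; DMSO baseline.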
# [7] = biological target: rat Neurokinin-1 Receptor (NK1), Tacr1 (gene 24807) (UniProt P14600); assay: NVS_GPCR_rNK1: NovaScreen (NVS) G Protein-Coupled Receptor Assay for rat Neurokinin-1 Receptor (NK1) (AID 2283309)
# Method in brief: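 Competitive radioligand binding to NK1 in rat submaxillary membranes, 1 h incubation, filtration and scintillation read-out. Compounds first screened at 25 uM in duplicate, then concentration-response for actives; signal loss relative to DMSO.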
# [8] = biological target: human Neonicotinoid receptor (NNR), CHRNA2 (gene 1135) (UniProt Q15822); assay: NVS_LGIC_hNNR_NBungSens: NovaScreen (NVS) Ligand-Gated Ion Channel Assay for human Neonicotinoid receptor (NNR) (AID 2283313)
# Method in brief: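 Compounds first screened in duplicate at 25 uM, then actives re-tested in single-replicate dose series up to 50 uM. Binding measured as displacement of specific radioligand from neuroblastoma membrane receptors after 2 h, scintillation read on filters.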
# [9] = biological target: rat Vasopressin 1 Receptor (V1), Avpr1a (gene 25107) (UniProt P30560); assay: NVS_GPCR_rV1: NovaScreen (NVS) G Protein-Coupled Receptor Assay for rat Vasopressin 1 Receptor (V1) (AID 2283316)
# Method in brief: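 Concentration-response up to 50 uM for chemicals passing a threshold such as 30% inhibition in an initial duplicate 25 uM screen. Displacement of radioligand from rat liver membranes measured after 1.5 h by filtration and scintillation.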
# [10] = biological target: Voltage-dependent N-type calcium channel subunit alpha-1B (Rattus norvegicus) (UniProt Q02294); assay: NVS_IC_rCaChN: NovaScreen (NVS) Ion Channel Assay for rat Calcium Channel, Type N (CaChN) (AID 2283317)
# [11] = biological target: bovine Gamma-Aminobutyric Acid Type A Receptor BDZ, alpha 1 site (GABARa1), GABRA1 (gene 780973) (UniProt P08219); assay: NVS_LGIC_bGABARa1: NovaScreen (NVS) Ligand-Gated Ion Channel Assay for bovine Gamma-Aminobutyric Acid Type A Receptor BDZ, alpha 1 site (GABARa1) (AID 2283321)
# Method in brief: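 Bovine cortex membrane preparation, benzodiazepine site on GABA-A alpha1; specific radioligand displacement read after 0.75 h by filtration and scintillation. Screen at 25 uM, then singleton titrations up to 50 uM; DMSO baseline.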
# [12] = biological target: human Serotonin, 5-Hydroxytryptamine Receptor 3 (5HT3), HTR3A (gene 3359) (UniProt P46098); assay: NVS_LGIC_h5HT3: NovaScreen (NVS) Ligand-Gated Ion Channel Assay for human Serotonin, 5-Hydroxytryptamine Receptor 3 (5HT3) (AID 2283325)
# Method in brief: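 Initially tested at 25 uM in duplicate, then up to 50 uM in concentration-response for actives, compounds competed with a radioligand for HEK293-derived human 5-HT3 receptor. Bound counts were measured by filtration and scintillation at 1 h; loss of signal versus DMSO.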
# [13] = biological target: rat Gamma-Aminobutyric Acid Type A Receptor, Non-Selective (GABAR-NonSelective), Gabra1 (gene 29705) (UniProt P62813); assay: NVS_LGIC_rGABAR_NonSelective: NovaScreen (NVS) Ligand-Gated Ion Channel Assay for rat Gamma-Aminobutyric Acid Type A Receptor, Non-Selective (GABAR-NonSelective) (AID 2283326)
# Method in brief: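 Compounds were first screened in duplicate at 25 uM, with actives run as singleton concentration series (max 50 uM). Binding of a radioligand to rat whole-brain GABA-A preparation was measured by filtration and scintillation counting after 1 h, DMSO baseline.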
# [14] = biological target: human Constitutive Androstane Receptor (CAR), NR1I3 (gene 9970) (UniProt Q14994); assay: NVS_NR_hCAR_Agonist: NovaScreen (NVS) Nuclear Receptor Binding Assay for human Constitutive Androstane Receptor Agonism (CAR) (AID 2283328)
# Method in brief: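 Actives from a 25 uM duplicate screen were retested in singleton concentration series to 50 uM max. Biochemical TR-FRET assay on extracted CAR protein measured 1 h post-dose, with signal increase over DMSO control.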
# Chain of rat Neurokinin-3 Receptor (NK3), Tacr3 (gene 24808) (P16177 whole entry, looked up): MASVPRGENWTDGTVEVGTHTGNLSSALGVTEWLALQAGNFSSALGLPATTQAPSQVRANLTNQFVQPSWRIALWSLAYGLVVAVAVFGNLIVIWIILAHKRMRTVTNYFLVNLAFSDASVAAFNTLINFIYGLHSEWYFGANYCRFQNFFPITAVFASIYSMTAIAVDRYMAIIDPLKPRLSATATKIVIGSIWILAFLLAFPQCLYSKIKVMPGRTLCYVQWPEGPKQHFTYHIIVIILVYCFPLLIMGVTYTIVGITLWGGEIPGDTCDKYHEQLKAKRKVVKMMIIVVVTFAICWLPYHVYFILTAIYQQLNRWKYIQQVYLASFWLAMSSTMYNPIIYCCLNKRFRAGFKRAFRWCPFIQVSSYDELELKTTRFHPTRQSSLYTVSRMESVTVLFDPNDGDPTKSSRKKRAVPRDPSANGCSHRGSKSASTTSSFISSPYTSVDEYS
# Chain of rat Opioid Receptor, Non-selective Sodium (Na+) Binding, Oprm1 (gene 25601) (P33535 whole entry, looked up): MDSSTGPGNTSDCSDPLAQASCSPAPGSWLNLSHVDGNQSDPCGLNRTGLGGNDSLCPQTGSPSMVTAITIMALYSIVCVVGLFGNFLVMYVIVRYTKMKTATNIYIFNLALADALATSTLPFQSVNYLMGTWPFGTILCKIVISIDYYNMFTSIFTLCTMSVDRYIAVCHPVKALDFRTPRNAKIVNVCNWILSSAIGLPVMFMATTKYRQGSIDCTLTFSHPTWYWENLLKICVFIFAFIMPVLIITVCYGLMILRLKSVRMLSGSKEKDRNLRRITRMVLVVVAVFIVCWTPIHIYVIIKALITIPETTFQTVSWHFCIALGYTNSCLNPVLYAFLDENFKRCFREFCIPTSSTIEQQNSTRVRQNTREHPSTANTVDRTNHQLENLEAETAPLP
# Chain of rat Glutamate, AMPA Site (AMPA), Gria1 (gene 50592) (P19490 whole entry, looked up): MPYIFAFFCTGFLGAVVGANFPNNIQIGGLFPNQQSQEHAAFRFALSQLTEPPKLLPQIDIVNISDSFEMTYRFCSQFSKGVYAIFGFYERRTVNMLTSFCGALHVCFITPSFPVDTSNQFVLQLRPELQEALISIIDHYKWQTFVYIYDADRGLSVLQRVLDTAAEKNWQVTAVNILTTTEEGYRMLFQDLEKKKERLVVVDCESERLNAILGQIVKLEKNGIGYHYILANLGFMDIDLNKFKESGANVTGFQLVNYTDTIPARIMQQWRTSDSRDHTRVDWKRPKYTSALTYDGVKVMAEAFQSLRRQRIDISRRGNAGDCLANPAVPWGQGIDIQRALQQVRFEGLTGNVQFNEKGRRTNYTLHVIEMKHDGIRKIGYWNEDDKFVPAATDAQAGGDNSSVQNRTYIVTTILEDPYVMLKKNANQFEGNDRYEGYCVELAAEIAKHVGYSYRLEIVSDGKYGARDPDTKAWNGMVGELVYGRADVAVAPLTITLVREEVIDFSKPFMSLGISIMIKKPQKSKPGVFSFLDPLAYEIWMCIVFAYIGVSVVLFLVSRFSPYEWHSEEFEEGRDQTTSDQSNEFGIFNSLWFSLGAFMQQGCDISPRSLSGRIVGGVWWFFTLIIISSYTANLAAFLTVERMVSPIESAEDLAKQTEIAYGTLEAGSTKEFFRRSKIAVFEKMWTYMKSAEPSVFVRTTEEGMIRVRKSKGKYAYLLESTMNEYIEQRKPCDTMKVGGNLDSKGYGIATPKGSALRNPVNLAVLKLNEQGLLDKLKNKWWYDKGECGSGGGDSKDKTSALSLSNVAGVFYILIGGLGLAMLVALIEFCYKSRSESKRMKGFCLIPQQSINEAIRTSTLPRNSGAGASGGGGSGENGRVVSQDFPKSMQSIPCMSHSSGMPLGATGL
# Chain of human Constitutive Androstane Receptor (CAR), NR1I3 (gene 9970) (Q14994 whole entry, looked up): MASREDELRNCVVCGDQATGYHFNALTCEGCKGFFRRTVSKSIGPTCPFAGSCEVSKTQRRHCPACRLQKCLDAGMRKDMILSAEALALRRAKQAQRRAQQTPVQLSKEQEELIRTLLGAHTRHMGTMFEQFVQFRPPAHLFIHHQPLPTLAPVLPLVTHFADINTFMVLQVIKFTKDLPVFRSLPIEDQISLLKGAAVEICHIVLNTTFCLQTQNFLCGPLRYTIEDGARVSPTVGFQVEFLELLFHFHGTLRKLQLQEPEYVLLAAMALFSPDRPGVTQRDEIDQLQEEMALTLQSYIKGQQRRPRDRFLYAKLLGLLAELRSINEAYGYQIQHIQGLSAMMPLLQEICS
# Chain of rat Neurokinin-1 Receptor (NK1), Tacr1 (gene 24807) (P14600 whole entry, looked up): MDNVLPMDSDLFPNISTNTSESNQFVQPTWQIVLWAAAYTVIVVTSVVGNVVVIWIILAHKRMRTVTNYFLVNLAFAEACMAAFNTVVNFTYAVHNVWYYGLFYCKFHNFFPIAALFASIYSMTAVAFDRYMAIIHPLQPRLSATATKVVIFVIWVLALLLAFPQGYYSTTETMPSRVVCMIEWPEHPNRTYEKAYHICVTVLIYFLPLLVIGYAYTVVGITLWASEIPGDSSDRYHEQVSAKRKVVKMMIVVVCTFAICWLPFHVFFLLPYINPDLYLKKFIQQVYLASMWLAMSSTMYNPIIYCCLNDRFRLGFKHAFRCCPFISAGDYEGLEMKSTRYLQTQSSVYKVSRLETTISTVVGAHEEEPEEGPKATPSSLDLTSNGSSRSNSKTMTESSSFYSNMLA
# Chain of rat Vasopressin 1 Receptor (V1), Avpr1a (gene 25107) (P30560 whole entry, looked up): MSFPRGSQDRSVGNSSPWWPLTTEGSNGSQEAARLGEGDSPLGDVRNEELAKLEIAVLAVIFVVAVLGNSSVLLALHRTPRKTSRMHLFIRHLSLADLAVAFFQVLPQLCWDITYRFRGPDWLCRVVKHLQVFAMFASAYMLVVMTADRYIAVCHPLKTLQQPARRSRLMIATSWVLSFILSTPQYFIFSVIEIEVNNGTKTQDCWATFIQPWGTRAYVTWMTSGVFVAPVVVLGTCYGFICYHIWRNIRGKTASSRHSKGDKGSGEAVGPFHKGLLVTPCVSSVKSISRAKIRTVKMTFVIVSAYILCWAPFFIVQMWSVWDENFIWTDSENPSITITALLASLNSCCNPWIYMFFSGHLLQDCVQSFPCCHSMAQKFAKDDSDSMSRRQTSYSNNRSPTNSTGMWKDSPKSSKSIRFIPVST
# Chain of rat Glutamate Metabotropic Receptor 5 (MGluR5), Grm5 (gene 24418) (P31424 whole entry, looked up): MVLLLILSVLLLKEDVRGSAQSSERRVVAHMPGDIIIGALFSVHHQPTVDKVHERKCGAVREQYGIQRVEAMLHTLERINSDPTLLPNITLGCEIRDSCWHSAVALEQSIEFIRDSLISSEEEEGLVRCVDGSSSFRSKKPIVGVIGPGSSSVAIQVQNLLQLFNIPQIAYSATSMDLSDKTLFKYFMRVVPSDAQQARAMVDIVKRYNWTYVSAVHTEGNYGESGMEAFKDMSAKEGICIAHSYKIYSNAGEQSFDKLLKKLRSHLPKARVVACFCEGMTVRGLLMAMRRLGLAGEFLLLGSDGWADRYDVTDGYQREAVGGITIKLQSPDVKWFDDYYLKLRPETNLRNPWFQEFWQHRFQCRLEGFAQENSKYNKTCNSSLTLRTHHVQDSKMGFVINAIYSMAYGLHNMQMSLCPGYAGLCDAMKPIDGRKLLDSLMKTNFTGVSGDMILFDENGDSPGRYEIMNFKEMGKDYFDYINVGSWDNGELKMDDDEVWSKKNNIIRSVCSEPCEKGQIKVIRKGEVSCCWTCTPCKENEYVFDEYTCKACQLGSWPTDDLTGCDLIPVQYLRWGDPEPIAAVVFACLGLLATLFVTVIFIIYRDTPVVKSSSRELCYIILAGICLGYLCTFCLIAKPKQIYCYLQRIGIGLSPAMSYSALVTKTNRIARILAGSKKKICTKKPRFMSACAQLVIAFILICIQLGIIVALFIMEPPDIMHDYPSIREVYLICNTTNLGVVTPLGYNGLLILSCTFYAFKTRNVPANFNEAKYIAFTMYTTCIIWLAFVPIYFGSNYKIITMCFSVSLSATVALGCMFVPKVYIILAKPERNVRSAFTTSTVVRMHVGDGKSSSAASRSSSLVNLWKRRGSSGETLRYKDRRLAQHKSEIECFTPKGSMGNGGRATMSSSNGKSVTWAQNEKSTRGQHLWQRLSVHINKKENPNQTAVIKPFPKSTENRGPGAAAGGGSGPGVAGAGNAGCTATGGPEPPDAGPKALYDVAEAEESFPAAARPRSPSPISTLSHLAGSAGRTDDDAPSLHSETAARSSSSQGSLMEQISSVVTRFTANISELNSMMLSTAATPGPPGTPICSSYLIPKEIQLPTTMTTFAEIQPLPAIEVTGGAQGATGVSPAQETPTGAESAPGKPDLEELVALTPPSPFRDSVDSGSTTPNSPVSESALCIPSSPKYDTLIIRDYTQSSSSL
# Chain of human Serotonin, 5-Hydroxytryptamine Receptor 3 (5HT3), HTR3A (gene 3359) (P46098 whole entry, looked up): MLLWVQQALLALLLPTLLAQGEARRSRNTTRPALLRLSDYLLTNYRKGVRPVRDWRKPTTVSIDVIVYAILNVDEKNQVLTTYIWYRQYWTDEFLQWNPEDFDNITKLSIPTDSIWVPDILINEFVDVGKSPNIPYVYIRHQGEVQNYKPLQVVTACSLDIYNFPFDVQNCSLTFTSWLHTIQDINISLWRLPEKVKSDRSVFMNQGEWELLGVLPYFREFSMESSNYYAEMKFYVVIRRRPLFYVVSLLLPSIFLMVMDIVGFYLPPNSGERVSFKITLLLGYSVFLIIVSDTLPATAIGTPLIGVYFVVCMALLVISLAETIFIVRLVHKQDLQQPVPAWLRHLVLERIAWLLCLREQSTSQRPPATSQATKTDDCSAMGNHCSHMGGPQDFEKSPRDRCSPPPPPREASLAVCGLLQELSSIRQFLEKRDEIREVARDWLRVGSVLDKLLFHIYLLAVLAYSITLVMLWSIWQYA
compound,measurement,setting,value
CC(=O)[O][Hg][c]1ccccc1,outcome,[1],inactive
same,AC50,[2],16.8 µM (active)
same,AC50,[3],30 µM (active)
same,AC50,[4],9.18 µM (active)
C=C(C)C(=O)[O][Sn]([CH2]CCC)([CH2]CCC)[CH2]CCC,AC50,[1],18.1 µM (active)
same,outcome,[5],inactive
same,AC50,[2],1.4 µM (active)
same,AC50,[3],8.6 µM (active)
same,outcome,[6],inactive
same,AC50,[4],25 µM (active)
CCN1CCC2(CC1)COc1cc3c(cc12)N(C(=O)c1ccc(-c2ccc(-c4nnc(C)o4)cc2C)cc1)CC3,AC50,[7],10.7 µM (active)
same,AC50,[8],5.41 µM (active)
C[C@@H]1C[C@@H]([C@H](O)CC2CC(=O)NC(=O)C2)C(=O)[C@@H](C)C1,outcome,[7],inactive
O=C(O)C(F)(F)C(F)(F)C(F)(F)C(F)(F)C(F)(F)C(F)(F)F,AC50,[9],39.2 µM (active)
O=C(O)C(Cl)(Cl)Cl,AC50,[9],1.6 µM (active)
O=c1[nH]c(=O)[nH]c(=O)[nH]1,outcome,[10],inactive
Cn1sc(Cl)cc1=O,outcome,[11],inactive
O=C(O)C(F)(F)C(F)(F)C(F)(F)C(F)(F)C(F)(F)C(F)(F)C(F)(F)C(F)(F)C(F)(F)C(F)(F)F,outcome,[12],inactive
CCOP(=S)(OCC)Oc1nc(Cl)c(Cl)cc1Cl,AC50,[13],9.12 µM (active)
same,outcome,[14],inactive
O=C1C2(Cl)C3(Cl)C4(Cl)C(Cl)(Cl)C5(Cl)C3(Cl)C1(Cl)C5(Cl)C24Cl (stereo unspecified),outcome,[14],inactive
